Measured values as given in PubChem BioAssay (NCI).
Compounds without any hit were thinned out: in the full panel of roughly 79,000, 15% have a hit. A number with no mark means an inactive call. The source made the active and inactive calls. Cut-off read from the data, not from the text of the source: active = growth inhibition above about 70%; inactive = the rest.

assay: NCI Yeast Anticancer Drug Screen. Data for the rad50 strain (AID 155);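 note: 0% = growth of vehicle-only cultures of the same strain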; details: S. cerevisiae rad50 strain growth inhibition; at 5.0 µM (retest, dose inferred, filed as 0.5); stronger effect = higher value
Outline: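 Relative growth inhibition (compound vs vehicle) was measured in yeast with a defined repair-gene alteration.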

| SMILES | growth inhibition |
| --- | --- |
| S=C(Nc1cc(Cl)cc(Cl)c1)SCc1ccccc1 | 33% |
| CCCOc1cc(C(=O)OCCN(CC)CC)cc(OCCC)c1OCCC | 6% |
| C=C1C(=O)[C@@]23CC[C@H]4[C@@](C)(CCC[C@@]4(C)C(=O)OC)[C@@H]2CC[C@]1(O)C3 | 83% (active) |
| CCCSc1ncnc2nc(C)[nH]c12 | -1% |
| O=C1C=CC(=O)N1CCCCCCN1C(=O)C=CC1=O | 19% |
| CCOC(=O)c1[nH]c2c([N+](=O)[O-])cccc2c1[N+](=O)[O-] | -12% |
| CSC(=S)/C(=C/Nc1ncccn1)c1ccccc1 | 5% |
| N#CNc1nc(N)c(-c2ccc(Cl)cc2)c(C(=O)Nc2ccc(Cl)c(Cl)c2)n1 | -1% |
| COc1ccc2c(c1)c(=O)c1c(NCCN(C)C)ccc3nnn2c31 | 13% |
| CCC[CH2][Sn]([S][Sn]([CH2]CCC)([c]1ccccc1)[c]1ccccc1)([c]1ccccc1)[c]1ccccc1 | 97% (active) |
| CCC1=CCC2C(=O)c3cc4ccccc4cc3C(=O)C2C1 (stereo not drawn) | 11% |
| Cc1ccccc1NC(=O)C1C(=O)N(c2ccccc2C)C(=O)/C1=N/O (stereo not drawn) | -21% |
| CCCCc1[nH]ccc2c(C)c3nc4ccccc4c3cc12 | 6% |
| O=C(O)C(Br)C(Br)C(=O)Nc1ccc(Cl)c(Cl)c1 (stereo not drawn) | 91% (active) |
| Cc1cc(C)c2c(c1)sc1nncn12 | 62% |
| CC(=O)C(C=O)C(C)=O.CC(=O)CC(C)=O.CC(=O)CC(C)=O.[Ru] | 4% |
| COc1ccc(NC(=O)CCC(=O)C(C)C(=O)c2ccccc2)cc1 (stereo not drawn) | 0% |
| CCCCCCCCCCCCCC(=O)CC(=O)c1c(O)cccc1O | 2% |
| Cc1ccc(NC(=S)SCc2ccco2)cc1Cl | 22% |
| Cc1nc(N)nn1C | -1% |

| SMILES | growth inhibition |
| --- | --- |
| Cc1cccc(O)c(=O)c1 | 12% |
| O=C1C=CC(=O)N1c1ccc(-c2nc3ccccc3o2)cc1 | 66% |
| NC1=NC(c2ccccc2)CC(c2cc(Cl)cc(Br)c2O)=N1 (stereo not drawn) | 0% |
| CCCCCCCCCCCc1ccn[nH]1 | -7% |
| CC(=O)Oc1c(-c2ccccc2)cc([N+](=O)[O-])cc1[N+](=O)[O-] | 13% |
| COc1cccc2c1C1c3ccccc3Sc3cccc(c31)O2 (stereo not drawn) | 6% |
| O=C1CC(O)C=C1Nc1ccc(Cl)cc1 (stereo not drawn) | 3% |
| C=CCNC(=S)N/N=C(/c1ccccn1)C(C)C | 1% |
| CCCCCCCCCCCCCCCC[N+](C)(C)c1ccccc1 | 98% (active) |
| O=C(NC(OCc1ccccc1)(C(F)(F)F)C(F)(F)F)OCc1ccccc1 | -14% |
| Cc1cc2oc3c(ccc(=O)n3C)c(=O)c2c(C)c1Cl | 9% |
| COc1cc2c(cc1OC)C(=O)C(C)(c1ccccc1)NC2 (stereo not drawn) | 20% |
| CCC(C)NCCNc1cc(OC)cc2cccnc12 (stereo not drawn) | 10% |
| CN(C)CCCN=c1c2ccccc2n(O)c2ccccc12 | -8% |
| N#CCc1ccccc1-c1cccc2ccccc12 | 0% |
| CN=C1NS(=O)(=O)c2ccccc21 | 2% |
| COc1cc(CSc2ccc(O)cc2)cc(OC)c1OC | -3% |
| CN(C)CCCNc1c2ccccc2nc2cccc([N+](=O)[O-])c12 | 93% (active) |
| CCCCCCCCCCCCCCCc1ncc(C)[nH]1 | 69% |

same assay, conditions: S. cerevisiae rad50 strain growth inhibition; at 50.0 µM (retest, dose inferred, filed as 5.0); stronger effect = higher value

| SMILES | growth inhibition |
| --- | --- |
| S=C(Nc1cc(Cl)cc(Cl)c1)SCc1ccccc1 | 78% (active) |
| CCCOc1cc(C(=O)OCCN(CC)CC)cc(OCCC)c1OCCC | 29% |
| C=C1C(=O)[C@@]23CC[C@H]4[C@@](C)(CCC[C@@]4(C)C(=O)OC)[C@@H]2CC[C@]1(O)C3 | 99% (active) |
| CCCSc1ncnc2nc(C)[nH]c12 | -1% |
| O=C1C=CC(=O)N1CCCCCCN1C(=O)C=CC1=O | 99% (active) |
| CCOC(=O)c1[nH]c2c([N+](=O)[O-])cccc2c1[N+](=O)[O-] | 15% |
| CSC(=S)/C(=C/Nc1ncccn1)c1ccccc1 | 97% (active) |
| N#CNc1nc(N)c(-c2ccc(Cl)cc2)c(C(=O)Nc2ccc(Cl)c(Cl)c2)n1 | 1% |
| COc1ccc2c(c1)c(=O)c1c(NCCN(C)C)ccc3nnn2c31 | 51% |
| CCC[CH2][Sn]([S][Sn]([CH2]CCC)([c]1ccccc1)[c]1ccccc1)([c]1ccccc1)[c]1ccccc1 | 94% (active) |
| CCC1=CCC2C(=O)c3cc4ccccc4cc3C(=O)C2C1 (stereo not drawn) | 26% |
| Cc1ccccc1NC(=O)C1C(=O)N(c2ccccc2C)C(=O)/C1=N/O (stereo not drawn) | 3% |
| CCCCc1[nH]ccc2c(C)c3nc4ccccc4c3cc12 | 93% (active) |
| O=C(O)C(Br)C(Br)C(=O)Nc1ccc(Cl)c(Cl)c1 (stereo not drawn) | 99% (active) |
| Cc1cc(C)c2c(c1)sc1nncn12 | 96% (active) |
| CC(=O)C(C=O)C(C)=O.CC(=O)CC(C)=O.CC(=O)CC(C)=O.[Ru] | 59% |
| COc1ccc(NC(=O)CCC(=O)C(C)C(=O)c2ccccc2)cc1 (stereo not drawn) | -1% |
| CCCCCCCCCCCCCC(=O)CC(=O)c1c(O)cccc1O | -7% |
| Cc1ccc(NC(=S)SCc2ccco2)cc1Cl | 99% (active) |
| Cc1nc(N)nn1C | 10% |

| SMILES | growth inhibition |
| --- | --- |
| Cc1cccc(O)c(=O)c1 | 98% (active) |
| O=C1C=CC(=O)N1c1ccc(-c2nc3ccccc3o2)cc1 | 92% (active) |
| NC1=NC(c2ccccc2)CC(c2cc(Cl)cc(Br)c2O)=N1 (stereo not drawn) | 25% |
| CCCCCCCCCCCc1ccn[nH]1 | 98% (active) |
| CC(=O)Oc1c(-c2ccccc2)cc([N+](=O)[O-])cc1[N+](=O)[O-] | 93% (active) |
| COc1cccc2c1C1c3ccccc3Sc3cccc(c31)O2 (stereo not drawn) | 3% |
| O=C1CC(O)C=C1Nc1ccc(Cl)cc1 (stereo not drawn) | 14% |
| C=CCNC(=S)N/N=C(/c1ccccn1)C(C)C | 40% |
| CCCCCCCCCCCCCCCC[N+](C)(C)c1ccccc1 | 98% (active) |
| O=C(NC(OCc1ccccc1)(C(F)(F)F)C(F)(F)F)OCc1ccccc1 | 98% (active) |
| Cc1cc2oc3c(ccc(=O)n3C)c(=O)c2c(C)c1Cl | 38% |
| COc1cc2c(cc1OC)C(=O)C(C)(c1ccccc1)NC2 (stereo not drawn) | 2% |
| CCC(C)NCCNc1cc(OC)cc2cccnc12 (stereo not drawn) | 13% |
| CN(C)CCCN=c1c2ccccc2n(O)c2ccccc12 | -6% |
| N#CCc1ccccc1-c1cccc2ccccc12 | 36% |
| CN=C1NS(=O)(=O)c2ccccc21 | 0% |
| COc1cc(CSc2ccc(O)cc2)cc(OC)c1OC | 34% |
| CN(C)CCCNc1c2ccccc2nc2cccc([N+](=O)[O-])c12 | 99% (active) |
| CCCCCCCCCCCCCCCc1ncc(C)[nH]1 | 69% |
